“And” between values parts separate entries of the source, which are not always exact repeats. Identical values can stand only once. The whole screen tested about 5,500 compounds, of which about 2,000 (36%) were called active. Inconclusive results (about 18%) are left out. Rule as the data show it: active = normalized growth mostly below about 0.91 (no sharp cut-off); inconclusive = no clear call, values can overlap the other calls; inactive = mostly above about 0.92. The list shows a part of the results.
Test: chemical genetic growth profiling, strain panel (AID 1159580);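 also: tested at 20 µM; growth read once vehicle control cultures reached saturation at 30 °C; 1 = growth at the plate median or of vehicle wells; lower values mean less growth of the strain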
Conditions: S. cerevisiae deletion strains, growth OD

Measured: normalized growth

CC(=O)Nc1ccccc1
inactive: locus YAL021C, strain ccr4, hits give low values 0.971 | locus YAL026C, strain drs2, hits give low values 0.977 | locus YAL030W, strain snc1, hits give low values 0.972 | locus YBL061C, strain skt5, hits give low values 0.962 | locus YBR009C, strain hhf1, hits give low values 0.977 | locus YBR021W, strain FUR4, hits give low values 1.02 | locus YBR023C, strain chs3, hits give low values 0.961 | locus YBR171W, strain sec66, hits give low values 0.965 | locus YBR229C, strain ROT2, hits give low values 0.957 | locus YBR231C, strain swc5, hits give low values 0.963 | locus YBR279W, strain paf1, hits give low values 0.981 | locus YCL011C, strain gbp2, hits give low values 0.962 | locus YCL016C, strain dcc1, hits give low values 0.966 | locus YCL029C, strain bik1, hits give low values 0.983 | locus YCL061C, strain MRC1, hits give low values 0.987 | locus YCL069W, strain vba3, hits give low values 0.962 | locus YCR088W, strain abp1, hits give low values 0.976 | locus YDL005C, strain med2, hits give low values 0.98 | locus YDL035C, strain GPR1, hits give low values 0.987 | locus YDL040C, strain nat1, hits give low values 0.97 | locus YDL074C, strain BRE1, hits give low values 0.963 | locus YDL101C, strain DUN1, hits give low values 0.98 | locus YDL134C, strain PPH21, hits give low values 1.02 | locus YDL185W, strain tfp1, hits give low values 0.986 | locus YDL192W, strain arf1, hits give low values 0.985 | locus YDR001C, strain nth1, hits give low values 0.974 | locus YDR069C, strain doa4, hits give low values 0.959 | locus YDR101C, strain arx1, hits give low values 0.982 | locus YDR137W, strain rgp1, hits give low values 1.01 | locus YDR150W, strain NUM1, hits give low values 0.983 | locus YDR159W, strain sac3, hits give low values 0.977 | locus YDR162C, strain NBP2, hits give low values 0.995 | locus YDR195W, strain ref2 0.935 | locus YDR297W, strain sur2, hits give low values 0.975 | locus YDR318W, strain mcm21, hits give low values 0.999 | locus YDR334W, strain swr1, hits give low values 0.956 | locus YDR335W, strain msn5, hits give low values 0.982 | locus YDR388W, hits give low values 0.986 | locus YDR392W, strain spt3, hits give low values 0.993 | locus YDR502C, strain sam2, hits give low values 0.989 | locus YEL003W, strain gim4, hits give low values 0.973 | locus YEL037C, strain rad23, hits give low values 0.972 | locus YEL061C, strain CIN8 (second series), hits give low values 0.962 | locus YEL061C, strain CIN8, hits give low values 0.975 | locus YER015W, strain faa2, hits give low values 0.977 | locus YER016W, strain bim1, hits give low values 0.973 | locus YER110C, hits give low values 0.977 | locus YER111C, strain swi4, hits give low values 0.972 | locus YER155C, strain BEM2 (second series), hits give low values 0.981 | locus YER155C, strain BEM2, hits give low values 0.999 | locus YER167W, strain BCK2, hits give low values 0.999 | locus YFR010W, strain ubp6, hits give low values 0.96 | locus YGL078C, strain dbp3, hits give low values 0.99 | locus YGL086W, strain mad1, hits give low values 0.981 | locus YGL167C, strain pmr1, hits give low values 0.947 | locus YGL173C, strain kem1, hits give low values 0.967 | locus YGL227W, strain vid30, hits give low values 0.966 | locus YGL240W, strain doc1, hits give low values 0.965 | locus YGL248W, strain PDE1, hits give low values 0.976 | locus YGL253W, strain hxk2, hits give low values 0.982 | locus YGR135W, strain pre9, hits give low values 1 | locus YGR229C, strain SMI1, hits give low values 0.973 | locus YGR252W, strain gcn5, hits give low values 0.968 | locus YHR013C, strain ard1, hits give low values 0.942 | locus YHR027C, strain rpn1, hits give low values 0.973 | locus YHR030C, strain SLT2, hits give low values 0.991 and 0.975 | locus YHR079C, strain IRE1 (second series), hits give low values 0.99 | locus YHR079C, strain IRE1, hits give low values 0.969 | locus YHR094C, strain hxt1, hits give low values 0.988 | locus YHR129C, strain ARP1, hits give low values 0.993 | locus YHR142W, strain chs7, hits give low values 0.963 | locus YHR200W, strain rpn10, hits give low values 0.986 | locus YIL066C, strain RNR3, hits give low values 0.968 | locus YIL073C, strain SPO22, hits give low values 1.03 | locus YIL125W, strain kgd1, hits give low values 0.983 | locus YIR030C, strain dcg1, hits give low values 0.988 | locus YJL092W, strain hpr5, hits give low values 0.977 | locus YJL095W, strain BCK1 (second series), hits give low values 0.966 | locus YJL095W, strain BCK1, hits give low values 0.98 and 0.984 | locus YJL115W, strain asf1, hits give low values 0.951 | locus YJL129C, strain trk1, hits give low values 0.981 | locus YJL134W, strain LCB3, hits give low values 0.992 | locus YJL154C, strain vps35, hits give low values 0.975 | locus YJL164C, strain tpk1, hits give low values 0.963 | locus YJL166W, strain qcr8, hits give low values 0.976 | locus YJL168C, strain set2, hits give low values 0.978 | locus YJL187C, strain SWE1 (second series), hits give low values 0.965 | locus YJL187C, strain SWE1, hits give low values 0.972 | locus YJR043C, strain POL32, hits give low values 0.968
